Assay results published in PubChem BioAssay AID1026 (Columbia University Molecular Screening Center, 2008).
Activity calls are given as the source filed them. No rule for the calls is given here.

target: Bifunctional epoxide hydrolase 2 (Homo sapiens) (UniProt P34913); experiment: sEH inhibitor concentration-response potency, dose response, biochemical, human sEH, fluorescence, Infinite200 (AID 1026); conditions: recombinant human sEH, fluorogenic substrate, at 0.2 µM, stronger effect = higher value
Sequence (P34913 whole entry, looked up): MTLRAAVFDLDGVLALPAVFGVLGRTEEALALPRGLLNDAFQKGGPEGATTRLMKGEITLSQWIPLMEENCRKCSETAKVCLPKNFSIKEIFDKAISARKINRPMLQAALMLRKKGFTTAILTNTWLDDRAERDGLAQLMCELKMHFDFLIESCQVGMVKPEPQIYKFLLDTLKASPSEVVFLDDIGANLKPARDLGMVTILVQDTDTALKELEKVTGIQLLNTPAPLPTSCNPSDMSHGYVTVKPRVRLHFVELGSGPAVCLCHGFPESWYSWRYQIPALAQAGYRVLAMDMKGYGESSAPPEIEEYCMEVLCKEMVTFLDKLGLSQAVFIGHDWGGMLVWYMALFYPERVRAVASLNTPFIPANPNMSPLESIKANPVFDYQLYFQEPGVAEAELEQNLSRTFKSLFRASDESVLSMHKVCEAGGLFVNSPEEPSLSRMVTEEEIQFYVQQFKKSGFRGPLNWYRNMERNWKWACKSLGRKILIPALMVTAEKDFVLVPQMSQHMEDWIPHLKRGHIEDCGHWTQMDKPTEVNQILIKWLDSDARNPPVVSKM

inhibition, inactive:
O=C(COC(=O)c1ccc(S(=O)(=O)NCc2ccco2)cc1)NC1CCCCCC1 62.6%, Cc1ccccc1-c1nc(CN2CCC(C(=O)NCCC3=CCCCC3)CC2)c(C)o1 55.6%, O=C(NCCc1ccccc1)NC1CCCCC1 44.6%, CCCOc1cccc(/C=N/NC(=O)c2csc(C)c2C)c1 49.7%, O=C(/C=C/c1cc2c(cc1Br)OCO2)NCc1ccc(Cl)cc1 60.5%, O=C(NCCSCc1ccco1)Nc1cccc(Cl)c1 46.2%, COc1ccccc1NS(=O)(=O)c1cccc(C(=O)N/N=C(\C)c2ccc(-n3ccnc3)cc2)c1 46.4%, CCCCNC(=O)CSc1nc2ccc(NC(=O)CSc3nnc(COc4ccccc4C)n3C)cc2s1 58.5%, O=C(NC1CCCCCCC1)C1CCN(c2nc3ccccc3o2)CC1 73.5%, O=C(NC1CCCCC1)N1CCCC(c2nc(-c3cccs3)no2)C1 (stereo not given) 65.8%, COc1ccc(NC(=O)N2CCCC(c3nc(-c4ccc(C(C)C)cc4)no3)C2)cc1 (stereo not given) 64.5%, Cc1noc(C)c1COc1cccc(C(=O)NCc2ccccc2Cl)c1 52.4%, O=C(Nc1ccc2c(c1)OCCO2)NC1CCCCC1 52.7%, COc1ccc(-c2nc3cc(NC(=O)Cc4ccc(OC)c(OC)c4)ccc3o2)cc1 52.1%, CC(NC(=O)CSc1nnc(-c2cccc(S(=O)(=O)N3CCCCC3)c2)o1)C12CC3CC(CC(C3)C1)C2 (stereo not given) 66%, O=C(CCCN1C(=O)c2ccccc2C1=O)Nc1ccc(S(=O)(=O)N2CCCCC2)cc1 58%, CCC(CC)NC(=O)COC(=O)c1ccc(OCC(=O)Nc2ccccc2OC)c(OC)c1 48.6%, O=C(NCCC1=CCCCC1)C1CCCN(c2nc3ccccc3o2)C1 (stereo not given) 53.6%, CCN(CCNC(=O)C1CCN(Cc2nc(-c3ccc(Cl)cc3)oc2C)CC1)c1ccccc1 36.3%, CCCCC(CC)CNC(=O)C1CCCN(S(=O)(=O)c2cnc[nH]2)C1 (stereo not given) 49.9%, CC1CC(C)CN(C(=O)c2ccc3c(=O)n(Cc4ccc5c(c4)OCO5)c(=S)[nH]c3c2)C1 (stereo not given) 54.3%, CC(C)CN1C(=O)c2ccc(C(=O)NCc3ccc4c(c3)OCO4)cc2C1=O 56%, CC(C)c1ccc(NC(=O)N2CCC(c3nc4ccccc4o3)CC2)cc1 66.3%, CC1CCCN(S(=O)(=O)c2ccc(C(=O)Nc3nnc(-c4ccccc4Cl)o3)cc2)C1 (stereo not given) 58%, CC(=O)N1CCN(c2ccc(NC(=O)COc3ccc(Cl)cc3Cl)cc2)CC1 38.5%, CC(C)(C)c1ccc(C(=O)N2CCC(C(=O)NCCC3=CCCCC3)CC2)cc1 38%, CC(c1ccccc1)N1CCn2c(nc3cc(NC(=O)NC4CCCCC4)ccc32)C1 (stereo not given) 70.1%, O=C(Nc1cccc(C(F)(F)F)c1)N1CCC(c2nc(-c3ccc(F)cc3)no2)CC1 68.4%, COc1ccc(CCN2C(=O)C3C4CC(C5C(C(=O)N/N=C\c6ccc(Cl)cc6)=NOC45)C3C2=O)cc1OC (stereo not given) 67.1%, O=C(NCc1ccc2c(c1)OCO2)C1CCN(Cc2cnn(-c3ccccc3)c2-n2cccc2)CC1 57.2%, O=C(Nc1cccc(F)c1)NC1CCCCC1 51.9%, CC(Cc1cccs1)NC(=O)Nc1ccc(Cl)cc1 (stereo not given) 60.6%, Cc1ccc(Cn2ccc(=O)c(Cc3c(Cl)cccc3Cl)c2C)cc1 63.6%, O=C(NCCc1c[nH]c2ccccc12)C1CCC(Cn2c(=S)[nH]c3ccccc3c2=O)CC1 (stereo not given) 72.7%, C/C(=N\NC(=O)c1cccc(S(=O)(=O)Nc2ccccc2Cl)c1)c1ccc(-n2ccnc2)cc1 56%, Cc1ccc(N(CC(=O)NC2CCCCC2)C(=O)c2ccc(C)s2)cc1 43.7%, COCCNC(=O)CN1CCC(NC(=O)Nc2ccc(C(F)(F)F)cc2)CC1 54.7%, CCOc1ccc(NC(=O)Nc2ccc(N(C)C(C)=O)cc2)cc1 54.1%, O=C(Nc1ccc(F)c(F)c1)NC1CCCCC1 55.5%, O=C(Nc1cccc(F)c1)NC1CC2CCCC(C1)N2C1CC1 (stereo not given) 58.4%
